The panel holds about 83,000 compounds, 20% with a hit somewhere; the sample as a whole holds those more often.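 Note: values are percent growth. 100 is the growth of untreated cells, values between 100 and 0 indicate rising inhibition; between -100 and 0 indicates cell death.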 Unmarked numbers belong to inactive results. Calls of active or inactive are those of the source. Rule for the calls: active = growth percent below 10; inactive = the rest.
How the values were obtained:
Test in all cases: NCI-60 one-dose screen, 48 h (100 = growth as untreated, 0 = no growth, -100 = all killed)
Settings in all cases: 10 µM unless noted
NCI-H23 lung = tested on: NCI-H23 lung
NCI-H226 lung = tested on: NCI-H226 lung
NCI-H322M lung = tested on: NCI-H322M lung
HOP-62 NSCLC = tested on: HOP-62 NSCLC
NCI-H460 lung = tested on: NCI-H460 lung
HOP-92 NSCLC = tested on: HOP-92 NSCLC
NCI-H522 lung = tested on: NCI-H522 lung
A549/ATCC NSCLC = tested on: A549/ATCC NSCLC
786-0 renal = tested on: 786-0 renal
COLO 205 colon = tested on: COLO 205 colon

SMILES | growth (NCI-H23 lung) | growth (NCI-H226 lung) | growth (NCI-H322M lung) | growth (HOP-62 NSCLC) | growth (NCI-H460 lung) | growth (HOP-92 NSCLC) | growth (NCI-H522 lung) | growth (A549/ATCC NSCLC) | growth (786-0 renal) | growth (COLO 205 colon)
COc1ccc(-c2ncnc3c2ncn3CC#CCCl)cc1 | 59.1% | 56.5% | 92% | 77.5% | 67.8% | 9.39% (active) | 49% | 60.1% | 36.4% | 80%
CC(=O)N1CCN(c2ccc(OCC3CO[C@](Cn4ccnc4)(c4ccc(Cl)cc4Cl)O3)cc2)CC1 (stereo not given in full) | 78.3% | 58.7% | 93.6% | 74.4% | 96.4% | 61.4% | 82.4% | 85.2% | 77.6% | 86.9%
O=c1c2cc(F)ccc2sc2c(NCCN3CCOCC3)nc3ccccc3c12 | 85.1% | 91.3% | 77.8% | 80.9% | 31.8% | 44.6% | 65.6% | 69.3% | 59.2% | 53.2%
CCCCCCNC(=O)Oc1ccc(/C(=C(\C)c2ccc(Cl)cc2)c2ccc(OCCN(CC)CC)cc2)cc1 | 67.1% | 101% | 85.7% | 77.8% | 26.4% | 58.3% | 86.4% | 58.4% | 41.2% | 4.94% (active)
COc1cccc(/C=C2\C=C(c3ccccc3)N(Cc3ccccc3)C2=O)c1 | 71.1% | 73% | 51% | 69.4% | 72.3% | 18.1% | 56.4% | 47.9% | 57.3% | 74.3%
O=C1c2ccccc2NC(n2sc3ccccc3c2=O)N1c1ccccc1 (stereo not given) | 99% | 93.3% | 91.9% | 92.3% | 107% | 95.2% | 76.8% | 101% | 92% | 115%
Cc1[nH]c(C(=O)Nc2ccc(C(=O)NCCN)cc2OC(C)C)c(Cl)c1Cl | 79.5% | 93.5% | 53.3% | 59.9% | -55.2% (active) | 29.7% | -6.73% (active) | 47.3% | 44% | -45.7% (active)
COc1cc2cc(Oc3ccc(NC(=O)Nc4cc(C(F)(F)F)cc(C(F)(F)F)c4)cc3)c(C)nc2cc1OCCN1CCOCC1 | 7.96% (active) | 40.2% | 49.5% | 28.8% | 9.99% (active) | -14.2% (active) | 15% | 11.8% | 30.9% | -22.9% (active)
Cc1nc2nc(SCC(=O)O)[nH]c2c(=O)[nH]1 | 98.8% | 101% | 105% | 96.7% | 104% | 95.3% | 78.6% | 86.6% | 104% | 109%
Cc1ccc(C(=O)NN2C(=O)CSC2c2ccc(Cl)cc2)cn1 (stereo not given) | 84.1% | 82.4% | 119% | 82.2% | 101% | 71.1% | 84.3% | 100% | 107% | 105%
NC1CCN(c2nc(Nc3cccc(C(F)(F)F)c3)c3c(=O)[nH]ccc3n2)CC1 | -58.9% (active) | -62.5% (active) | -12.7% (active) | -58.8% (active) | -59.1% (active) | -61.5% (active) | -85.3% (active) | -52.2% (active) | -97.7% (active) | -61.1% (active)
COc1ccc(N)c(N)c1 | 96.4% | 113% | 95.4% | 105% | 105% | 92.5% | 81.4% | 98.1% | 102% | 105%
COc1cc(Nc2nc(NCCN)nc3cc[nH]c(=O)c23)cc(OC)c1 | 65.1% | 93.7% | 83% | 97.8% | 96.9% | 59.5% | 72.9% | 90.5% | 86.9% | 55.3%
BrCCCc1n(Cc2ccc3ccccc3c2)c2ccccc2[n+]1Cc1ccc2ccccc2c1 | -81.3% (active) | -72.6% (active) | 11.9% | -65.7% (active) | -88.4% (active) | -77% (active) | -52.3% (active) | -54.1% (active) | -90.7% (active) | -61.2% (active)
COc1cc(C)c(Cc2cnc(N)nc2N)cc1OC | 101% | 93.9% | 103% | 97.1% | 111% | 88.9% | 95.9% | 103% | 103% | 117%
CN(C)CCS(=O)(=O)Nc1cc(-c2ccc3ncc(C#N)c(Nc4ccc(F)c(Cl)c4)c3c2)cnc1Cl | -28.5% (active) | -15.2% (active) | -54.5% (active) | 0.0433% (active) | 0.906% (active) | -17.9% (active) | -39.8% (active) | -30.5% (active) | -20.1% (active) | -80.8% (active)
C=C1C(=O)O[C@H]2[C@H]1CC/C(COC(=O)CSCC(=O)OC/C1=C/CC[C@@]3(C)O[C@H]3[C@H]3OC(=O)C(=C)[C@@H]3CC1)=C\CC[C@@]1(C)O[C@@H]21 | 58.1% | 91.6% | 90.7% | 92.7% | 73.9% | -16.9% (active) | -69.7% (active) | 72.8% | 7.49% (active) | -54.9% (active)
COc1ccc(-c2cnc3ccccc3n2)cc1 | 93.2% | 82.7% | 95.2% | 87.9% | 101% | 86.9% | 80.2% | 94.6% | 95.4% | 104%
CC[C@H](C)C(=O)O[C@H]1CCC=C2C=C[C@H](C)[C@H](CC[C@@H]3CC=CC(=O)O3)[C@H]21 | 96.5% | 107% | 95.9% | 99.6% | 99% | 42% | 56.2% | 85.6% | 95.5% | 103%
COc1ccc(OC)c(/C=C/C(=O)N/N=C/c2ccc(Cl)cc2)c1 | 34.8% | 73.1% | 41.3% | 37.9% | 5.19% (active) | 77.7% | -36.2% (active) | 27.8% | 16.7% | -48.9% (active)
O=C(N/N=C/c1ccc(Cl)cc1)c1ccc(C(F)(F)F)nc1Nc1cccc(C(F)(F)F)c1 | -36.7% (active) | 21.2% | 8.21% (active) | 43.5% | 6.99% (active) | -0.43% (active) | 8.57% (active) | 19.5% | 23.1% | -12.6% (active)
CCc1ccc(Oc2c(-c3ccc(OCCc4cccc(C(F)(F)F)c4)cc3O)n[nH]c2C(F)(F)F)cc1 | 4.8% (active) | 52.9% | 76.7% | 76.6% | 2.53% (active) | -5.8% (active) | -20.5% (active) | 55.9% | 91.2% | 100%
COc1ccc(S(=O)(=O)n2c3ccccc3n3ncc(-c4nnc(C)o4)c23)cc1 | 31.7% | 55.7% | 49% | 37.3% | 14.2% | 66% | 31.2% | 27.4% | 42.7% | 7.03% (active)
NC1=NC(c2cccc(Br)c2)c2sc3ccc(Cl)cc3c2N1 (stereo not given) | 86.3% | 78.4% | 89.6% | 91.5% | 98.6% | 96.7% | 87.8% | 98% | 94.8% | 100%
Cc1cc(Cl)ccc1NS(=O)(=O)c1ccc(-c2cnc(C3CC3)o2)cc1 | 31.1% | 27.7% | 50.7% | 48.5% | 12.2% | 58.3% | 13.5% | 28.4% | 28.6% | -11% (active)
CCOC(=O)/C=C1\S/C(=N\Nc2ccc([N+](=O)[O-])cc2[N+](=O)[O-])N(Cc2ccccc2)C1=O | 76.8% | 93.1% | 97.9% | 103% | 93.1% | 71.5% | 68.6% | 93.2% | 91.2% | 99.1%
COc1c(N2CC3CCCN(C(C)=O)C3C2)c(F)cc2c(=O)c(C(=O)N[C@H]3C(O)[C@@H](O)C(CO)O[C@H]3O)cn(C3CC3)c12 (stereo not given in full) | 105% | 108% | 106% | 103% | 108% | 103% | 94.9% | 103% | 101% | 110%
